This is a sample that favours compounds with a hit; in the whole collection about 3.6% have one here.
ERK AVP inh – blocks ERK signaling stimulated by vasopressin; Potency, µM (highest dose often 57.5 µM), for inactives: at the highest dose activity, negative = inhibition, most hits filed as inhibitors; HEK293-V1b, vasopressin-stimulated pERK AlphaScreen; 72,000 compounds, 0.99% hits; AID 995; also: % is scaled to controls: 0 for no effect and ±100 for the full control effect; nearly all actives have a fitted effect of over 55% in size
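Phosphorylated ERK1/2 detected via AlphaScreen bead proximity in lysates of V1b-expressing HEK293 cells given 25 nM vasopressin for 5 min after 30 min compound exposure (37 °C). AC50 from Hill equation; basal DMSO 0%, vasopressin 100%.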
IkB sig inh – IkB pathway inhibition in ABC-DLBCL cells. ABC-DLBCL IkBa-CBG/CBR dual luciferase ratio, 4 h; response scale: scaled: untreated 0%, proteasome inhibitor 100%. Potency, µM (highest dose often 57.1 µM), inactives show at the top dose IkBa stabilization activation. 110,000 compounds, 0.04% hits; active = well fitted curve in the direction sought with a large enough effect in the signal ratio, not every such curve was filed as active; inconclusive = small, poorly fitted or top-dose-only effect, or a change in a side signal; the % refers to the signal ratio;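 also: the direction sought is a rising ratio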
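Luminescence ratio of IκBα-fused green versus native red beetle luciferase in OCI-Ly3 cells, 4 h post-doxycycline with compound; red signal alone, scaled from basal (0%) to zero light (-100%), flagged nonspecific or cytotoxic effects.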
CRE-bla Fsk – alters forskolin-stimulated CRE reporter signaling in CHO cells | 71,000 compounds, 2.5% hits | Potency, µM (titrated, usually from 38.2 µM), for the others: top-dose activity change, negative = inhibition, hits mostly activators | CHO CRE-bla reporter (cAMP response element driving beta-lactamase), forskolin EC10, beta-lactamase ratio; active = well fitted activation curve with a large enough effect in the signal ratio, with a control signal flat, not every such curve was filed as active; inconclusive = small, poorly fitted or top-dose-only effect, or effect the other way, or a change in a side signal; the % refers to the signal ratio; also: % of control where 0% means no effect
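Forskolin analogue NKH 477 at EC10 stimulated CRE-driven beta-lactamase in CHO cells alongside compound dilution series. Beta-lactamase was measured with CCF4, excitation 405 nm, emission ratio 460/530 nm.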
HEK293 cAMP ctrl – raises cAMP in parental HEK293 cells, TSHR agonist counter-screen; parental HEK293 CNG cAMP sensor, membrane potential fluorescence; Potency, µM (doses to about 57.1 µM), for the others: top-dose activation, usual class: activators; 73,000 compounds, 2.5% hits; AID 938; also: % of control where 0% means no effect; nearly all actives have a fitted effect of over 55% in size
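Parental HEK 293 cells stably expressing a modified CNG channel (no TSHR) report cAMP rise as membrane depolarization. Membrane potential dye with 100 uM RO 20-1724 was loaded for 60 min at room temperature, then compound added for 30 min; fluorescence read at 590 nm.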
TSHR ag – activates the human thyroid stimulating hormone receptor. 73,000 compounds, 0.48% hits. Potency, µM (highest dose often 57.1 µM), without a hit: top-dose activation, actives largely listed as activators. P16473. HEK293-CNG-TSHR cells (CNG channel as cAMP sensor), membrane potential dye, cAMP; active = well fitted activation curve with a large enough effect in the main read-out, with a control signal flat, not every such curve was filed as active; inconclusive = small, poorly fitted or top-dose-only effect, or a change in a side signal; inactive = no such curve, though single readings can be large or run the other way; % of control where 0% means no effect;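 also: the control signal comes from parental cells without the receptor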
Target sequence (P16473 whole entry, looked up): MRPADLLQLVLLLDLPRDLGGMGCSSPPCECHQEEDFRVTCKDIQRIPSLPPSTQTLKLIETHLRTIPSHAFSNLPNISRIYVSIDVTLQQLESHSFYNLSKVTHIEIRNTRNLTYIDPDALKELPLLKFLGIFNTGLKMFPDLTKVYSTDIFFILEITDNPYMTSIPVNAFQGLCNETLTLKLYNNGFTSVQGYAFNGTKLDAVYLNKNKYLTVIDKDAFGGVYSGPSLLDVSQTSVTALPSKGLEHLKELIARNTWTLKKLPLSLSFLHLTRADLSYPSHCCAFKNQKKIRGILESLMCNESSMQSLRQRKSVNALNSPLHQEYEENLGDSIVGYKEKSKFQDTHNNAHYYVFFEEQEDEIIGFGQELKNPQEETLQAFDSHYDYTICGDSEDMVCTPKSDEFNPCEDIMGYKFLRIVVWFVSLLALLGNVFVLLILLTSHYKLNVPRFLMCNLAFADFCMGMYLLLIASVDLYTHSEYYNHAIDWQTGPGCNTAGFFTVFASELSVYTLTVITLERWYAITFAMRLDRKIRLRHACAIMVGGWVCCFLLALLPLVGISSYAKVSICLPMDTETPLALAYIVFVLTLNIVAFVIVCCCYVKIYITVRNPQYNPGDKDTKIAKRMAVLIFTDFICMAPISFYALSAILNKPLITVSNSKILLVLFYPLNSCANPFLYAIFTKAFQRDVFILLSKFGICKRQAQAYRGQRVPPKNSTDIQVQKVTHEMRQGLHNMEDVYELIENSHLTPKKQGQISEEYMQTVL
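HEK 293 cells stably expressing TSHR and a modified CNG channel, with CNG-only parental cells as counterscreen, were preloaded 60 min at room temperature with membrane potential dye containing 100 uM RO 20-1724. Compound exposure was 30 min, and depolarization was read as fluorescence at 590 nm.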
An asterisk follows results filed as active; ? = inconclusive; . = no result given; [ ] = another dose, or the depositor's remark. Unless noted, calls follow the shape of the dose curve; as a rule, active = well fitted curve in the direction sought with a large enough effect; inconclusive = small, poorly fitted or top-dose-only effect, or another doubt; inactive = no such curve, though single readings can be large; an effect the other way counts as inactive or inconclusive. Potency is read from the fitted curve at half-maximal effect.

SMILES | ERK AVP inh | IkB sig inh | CRE-bla Fsk | HEK293 cAMP ctrl | TSHR ag
N#CCC(=O)Nc1sc2c(c1C(N)=O)CCCC2 | . | 8.0% | 12.6µM* | -55.4% | ?
Cc1cc(=S)[nH]c2ccccc12 | -10.4% | -1.1% | ? | 4.0% | 5.3%
CN(C)c1ncnc2ccc(-c3ccccc3C#N)cc12 | -10.8% | -0.6%[11.4 µM] | 2µM* | -13.3% | 5.1%
COc1ccc(CCNC(=O)C2CCCN(S(=O)(=O)c3ccc4c(c3)oc(=O)n4C)C2)cc1OC (stereo unspecified) | . | 2.5% | . | . | .
CCOC(=O)c1c(NC(=O)c2cccs2)sc(C)c1CC | 66.0% | 0.1% | 12.6µM* | 15.5% | .
COc1cc(NC(=O)c2cc3c(C)nc4ccccc4c3o2)cc(OC)c1OC | ? | 12.8% | 1.58µM* | -6.0% | -3.8%
CC(=O)c1cnc(N2CCCCC2)nc1C | -7.2% | 1.9% | 17.7% | 8.9% | 4.2%
COc1ccc(NC(=O)c2cc(-c3ccc(C)o3)nc3ccccc23)cc1OC | -15.9% | ? | ? | 25.1µM* | ?
CCOC(=O)c1ccccc1N/C=C1\CCCC1=O | 5.0% | 2.4% | 10µM* | 43.6% | 18.6%
O=C(c1c(Cl)cccc1Cl)N1CCN(c2ccccn2)CC1 | 2.5% | 0.0% | -4.1% | 12.6% | 10.2%
CCOC(=O)C1CCN(CC(=O)Nc2c(C(=O)OC)[nH]c3ccccc23)CC1 | -32.4% | 1.0% | ? | 15.9% | 10.2%
COc1c2occc2c(OC)c2c(=O)cc(C)oc12 | ? | -1.7%[25.6 µM] | 7.94µM* | 1.3%[25.6 µM] | -10.1%[25.6 µM]
O=C(CC(NS(=O)(=O)c1ccc(Cl)cc1)c1ccco1)NCc1ccco1 (stereo unspecified) | 21.4% | -1.5% | -12.1% | 7.1% | .
COc1cc2c(cc1NC(=O)c1ccco1)CCCC2 | -10.1% | -1.9% | ? | ? | ?
CCOC(=O)c1[nH]c2ccc(OC)cc2c1NC(=O)c1nonc1C | -13.6% | 3.8% | 3.98µM* | ? | ?
COc1ccc(-c2cn3c(C)c(C(=O)Nc4cccc(C)n4)sc3n2)cc1 | -12.5% | ? | 12.1% | 18.0% | 18.4%
CC(=O)N1CCN(c2ccc(Oc3nc(-c4ccccc4)nc4ccccc34)cc2)CC1 | 11.8% | 0.5% | 1.2% | -0.6% | 25.1µM*
O=C(Nc1ccc2c(c1)OCCO2)C1CCN(S(=O)(=O)c2cccs2)CC1 | ? | -0.1% | ? | -1.2% | -4.3%
COc1ccc(C(=O)Oc2ccc(C3NC(=O)c4c(sc5c4CCN(C)C5)N3)cc2OC)cc1 (stereo unspecified) | . | -5.7% | . | . | .
C=CCn1c(SCc2nc3ccccc3c(=O)[nH]2)nnc1-c1cc2cc(Cl)ccc2o1 | -19.8% | 0.9% | 9.8% | 31.6µM* | ?
COC(=O)c1ccc(NC(=O)CN(C2CCCCC2)S(C)(=O)=O)cc1 | ? | -0.8% | 25.0% | -13.6% | 3.3%
Cn1cccc1-c1nc2ccc(NC(=O)c3cccs3)cc2[nH]1 | 20µM* | ? | 27.5% | 1.4% | 4.4%
COc1ccc(CNC(=O)Cn2c(=O)oc3cc(S(=O)(=O)N4CCC(C)CC4)ccc32)cc1 | . | -0.3% | . | . | .
COCC(=O)N1CCC[C@@]2(CCN(c3ccncc3)C2)C1 | 4.8% | -0.5%[11.4 µM] | -1.5% | 5.5% | 3.5%
Cc1cc(=O)[nH]c(SCC(=O)N2CCCCCC2)n1 | -1.1% | 0.1% | 8.1% | 6.6% | -4.4%
SMILES | ERK AVP inh | IkB sig inh | CRE-bla Fsk | HEK293 cAMP ctrl | TSHR ag
CC(C)c1nc(SCc2ccccn2)c2c(=O)n(C)c(=O)n(C)c2n1 | . | 2.8% | 5.01µM* | 0.3% | 10.8%
Cc1nnc(C)c2c(C)n(-c3ccc(Br)cc3)c(C)c12 | 5.3% | 2.0% | -1.0% | 3.98µM* | ?
CN(C)S(=O)(=O)c1ccc2c(c1)C(CC(=O)O)OC2=O (stereo unspecified) | 1.4% | 0.5% | -3.9% | ? | ?
CC(C)=CC1C(C(=O)Nc2ccc(Br)cn2)C1(C)C (stereo unspecified) | 4.9% | 1.0% | -5.4% | 25.1µM* | ?
Cc1ccccc1-c1nc(Cc2ccc(Cl)cc2)no1 | 133.8% | -2.5% | -5.1% | 26.5% | -6.8%
CC(C)(C)OC(=O)N1CC(O)CC1C(=O)OCC(=O)c1ccc(Cl)cc1 (stereo unspecified) | ? | -1.9% | 16.1% | -5.8% | 3.3%
O=C(Nc1ccc(F)cc1)N1CCN(C(=O)c2nsc3ccccc23)CC1 | . | -0.2% | . | . | .
CCCn1c(C)nc2c(N(CCOC)CCOC)nc(C)nc21 | -2.7% | . | 12.6µM* | 2.5% | 4.9%
CCCCS(=O)(=O)C(=C1Nc2ccccc2N1)S(=O)(=O)CCCC | 2.5% | 6.3% | -22.7% | 4.3% | -2.7%[11.4 µM]
CCOC(=O)c1c(NC(=O)c2ccco2)sc2c1CCCCC2 | 58.9% | 9.6% | 10µM* | 11.7% | 22.6%
c1ccc(CCNc2c3c(nc4ncnn24)CCC3)cc1 | ? | -0.9% | -3.6% | 6.31µM* | ?
NC[C@H]1O[C@H](n2cnc3c(N)ncnc32)C[C@@H]1O | 9.1%[11.5 µM] | -1.2%[11.4 µM] | 5.8%[7.6 µM] | 12.1%[11.4 µM] | -4.3%[11.4 µM]
CN1CCN(c2ncc3nc(-c4ccc(F)cc4)c(=O)n(Cc4cccs4)c3n2)CC1 | 20µM* | 1.0%[11.4 µM] | ? | -14.5% | -2.9%
Nc1nnc(N2CCCCC2)s1 | -2.9% | 0.9% | 2.0% | 3.8% | 1.5%
Cc1ccc(CNC(=O)C(C)n2nc(C)n3c(cc4sccc43)c2=O)cc1 (stereo unspecified) | . | -0.2% | . | . | .
CCOC(=O)C1CCN(C(C(=O)Nc2ccc3c(c2)OCCO3)c2ccccc2)CC1 (stereo unspecified) | 14.9% | 2.2% | -5.4% | 12.6µM* | ?
COc1ccc(NC(=O)C2CCCN(c3c4c(nc5ncnn35)CCC4)C2)cc1 (stereo unspecified) | -13.6% | -0.3% | 13.3% | 4.3% | 3.5%
COc1cc2c(cc1OC)-c1cc(NC3CCCC3)nc(=O)n1CC2 | ? | -2.4% | 5.01µM* | 2.2% | .
O=C(COc1ccccc1)N1CCN(c2ncnc3c2cnn3-c2ccccc2)CC1 | 25.1µM* | ? | 1.4% | 9.4% | 20.2%
CC(C)Oc1ccc(CSc2nnc3n(C)c(=O)c4c5c(sc4n23)CCCC5)cc1 | -16.0% | 0.7% | 2.1% | 15.8µM* | ?
CCCc1noc2c1/C(=N\O)CC(CC(C)SCC)C2 (stereo unspecified) | . | . | . | 15.7% | 25.1µM*
Cc1nc2cnc(N3CCNCC3)nc2n(Cc2cccs2)c1=O | -18.2% | -0.4%[11.4 µM] | 10µM* | 14.6% | 5.3%
Cn1c2ccc(F)cc2c2ncn(CCN3CCOCC3)c(=O)c21 | -4.2% | -2.1% | 10µM* | -11.2% | 3.1%
Cc1ccc(-c2nnn(CC(=O)N(Cc3ccco3)C(C(=O)NC(C)(C)C)c3cccs3)n2)o1 (stereo unspecified) | -17.1% | ? | -0.5% | 20µM* | ?

Screening data (PubChem)
